Gal4-VP16 FLuc – Gal4-VP16 reporter inhibition counter-screen. 310,000 tested, 3.5% active. Drosophila S2 Gal4-VP16 UAS-luciferase, luminescence, 20 h. Potency, µM (titrated, usually from 53.6 µM), inactives show top-dose activity, negative = inhibition, usual class: inhibitors;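 also: Gal4-VP16 expression switched on by copper sulfate through the metallothionein promoter; potency is read from the fitted curve at half-maximal effect; % is scaled to controls: 0 for no effect and ±100 for the full control effect; nearly all actives have a fitted effect of over 50% in size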
a7 integrin act – activates integrin-mediated alleviation for muscular dystrophy. alpha7betagal myoblasts, beta-gal FDG fluorescence, 48 h. Potency, µM (top dose mostly 38.3 µM), for the others: at the top dose activation, usual class: activators. 350,000 tested, 0.064% active. AID 624291;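 also: potency is read from the fitted curve at half-maximal effect; 100% = response of the positive control SU9516; nearly all actives have a fitted effect of over 60% in size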
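Alpha7betagal+/- myoblasts (passage 13) were plated 16-24 hr, then exposed to compounds (1:260 dilution of DMSO stock) for 48 hours at 37C. After MPER lysis, β-galactosidase reporter activity was read as FDG fluorescence (ex 480/em 540) after 30 minutes.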
RORgamma inh – inhibitors of mouse ROR gamma transcriptional activity | P51450 | Drosophila S2 Gal4-RORgamma UAS-luciferase reporter, 20 h | Potency, µM (titrated, usually from 53.6 µM), inactives show at the top dose activity change, negative = inhibition, hits mostly inhibitors | 310,000 tested, 5.4% active; also: potency is read from the fitted curve at half-maximal effect; % is scaled to controls: 0 for no effect and ±100 for the full control effect; nearly all actives have a fitted effect of over 60% in size
Target sequence (P51450 whole entry, looked up, the tested form may be a part): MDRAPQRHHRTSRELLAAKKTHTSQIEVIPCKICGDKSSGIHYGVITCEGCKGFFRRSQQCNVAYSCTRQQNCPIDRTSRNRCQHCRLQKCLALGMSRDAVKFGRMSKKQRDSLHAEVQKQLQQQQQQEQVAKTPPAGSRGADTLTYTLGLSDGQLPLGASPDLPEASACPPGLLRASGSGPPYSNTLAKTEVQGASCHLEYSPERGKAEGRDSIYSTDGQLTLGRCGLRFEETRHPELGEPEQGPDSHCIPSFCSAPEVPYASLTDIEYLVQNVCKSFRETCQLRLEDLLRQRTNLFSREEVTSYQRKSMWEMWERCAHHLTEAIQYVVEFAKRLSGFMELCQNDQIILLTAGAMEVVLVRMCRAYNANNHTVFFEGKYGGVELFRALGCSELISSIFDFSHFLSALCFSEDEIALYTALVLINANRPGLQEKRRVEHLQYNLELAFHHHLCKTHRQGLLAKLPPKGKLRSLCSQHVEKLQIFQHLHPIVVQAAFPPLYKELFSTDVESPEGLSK
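ROR gamma transcriptional activity was tracked as Gal4-UAS luciferase output in stably transfected Drosophila Schneider cells, with compound added 1 hr before 700 uM copper sulfate induction and a 20 hr ambient-temperature incubation.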
Giardia killer – Giardia lamblia killing. Giardia lamblia trophozoite viability. activity change, % at 7.66 µM, hits read low. 340,000 tested, 0.15% active. AID 540267; in the data active = activity change below about -80%; inconclusive = between about -30% and that limit;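 also: parasites exposed to compound for two days anaerobically before the ATP read; % is scaled to controls: 0 for no effect and ±100 for the full control effect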
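Luminescence from cellular ATP indicates surviving trophozoites (100 cells/well) following 48 hrs anaerobic compound treatment at 37 deg C; signal develops 15-30 min at room temperature.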
ERG-DNA inh – inhibitors of human ERG Ets domain-DNA interaction; P11308; fluorescence polarization, His-ERG Ets domain / labelled DNA; Potency, µM (highest dose often 76.9 µM), without a hit: at the top dose FP activity, negative = inhibition, most hits filed as inhibitors; 370,000 tested, 0.028% active; active = well fitted inhibition curve with a large enough effect in the polarisation, with a control signal flat; inconclusive = small, poorly fitted or top-dose-only effect, or effect the other way, or a change in a side signal; inactive = no such curve, though single readings can be large or run the other way; the % refers to the polarisation;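 also: polarization taken with two DNA probes labelled with fluorescein and Texas red; potency is read from the fitted curve at half-maximal effect; % of control where 0% means no effect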
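His-tagged ERG Ets domain (1 uM in the protein solution; 300mM KCl, 50mM Tris-HCl, 1mM EDTA, 1mM DTT, pH 7.5) received compound, then a probe mix of 5 nM fluorescein-DNA and 100nM Texas-615-DNA. Fluorescence polarization was read for both dyes.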
Active calls of the source: *; ? = inconclusive; . = not tested or not shown; [ ] = another dose, or the depositor's remark. Only a selection was taken, and hits are over-represented in it overall. Unless noted, calls follow the shape of the dose curve; as a rule, active = well fitted curve in the direction sought with a large enough effect; inconclusive = small, poorly fitted or top-dose-only effect, or another doubt; inactive = no such curve, though single readings can be large; an effect the other way counts as inactive or inconclusive.

SMILES | Gal4-VP16 FLuc | a7 integrin act | RORgamma inh | Giardia killer | ERG-DNA inh
CN(Cc1ccccc1)C(=O)c1cn(C)c2ccc(S(=O)(=O)N3CCCC3)cc2c1=O | 0.0% | 1.6% | 12.6% | 12.9 | -1.1%
CN(C)c1cc(O)c(C(=S)Nc2ccccc2)c(N(C)C)c1 | 16.6% | -35.7% | ? | -21.2 | -0.2%
O=[N+]([O-])c1cccc(-c2n[nH]c(=S)n2-c2ccccc2)c1 | -7.8% | 1.0% | 7.08µM* | 10.6 | 9.9%
C#CCN1C(=O)S/C(=C\c2ccc(-c3ccc(Cl)c(C(=O)O)c3)o2)C1=O | 1.26µM* | 22.0% | -9.8%[1.91 µM] | 6.2 | 4.4%
COc1cc(OC)c(NC(=O)Cn2cnc3sc(C)c(S(=O)(=O)N4CCOCC4)c3c2=O)cc1Cl | -9.6% | 14.7% | -18.6% | 1.6 | -13.0%
C/C(=N\Nc1nc(C)cc(-c2ccccc2)n1)c1cccc(N)c1 | 15.8µM* | -7.0% | 11.2µM* | 17.9 | 3.0%
CCOC(=O)Cc1csc(NC(=O)c2ccc3ccccc3n2)n1 | ? | 0.0% | 6.31µM* | -24.4 | -22.7%
COc1cc(/C=N/NC(=O)c2cc(-c3ccccc3)nc3ccccc23)cc(OC)c1O | 0.2% | 12.0% | -13.4% | -5.1 | -6.5%
Cn1c(=O)n(C)c2cc(N3CCOCC3)c(NS(=O)(=O)c3cccc(C#N)c3)cc21 | . | . | . | . | -4.0%
CC(NC(=O)CCCCCCN1C(=O)c2ccccc2C1=O)c1ccc2c(c1)CCCC2 (stereo not drawn) | 10µM* | -22.2% | ? | -8.1 | 1.3%
O=C(N/C(=C\c1cccc([N+](=O)[O-])c1)C(=O)N1CCOCC1)c1ccc([N+](=O)[O-])cc1 | 1.8% | -9.3% | -1.1% | 12.6 | -1.9%
CCCc1ccc(Oc2c(-c3ccc(O)c(C)c3O)n[nH]c2C)cc1 | ? | -42.5% | 17.8µM* | -12.4 | -8.4%
Cc1cc2c(OCC(CNC(C)(C)C)OC(=O)c3ccccc3)cccc2[nH]1 (stereo not drawn) | -27.4% | . | -12.4%[10 µM] | . | .
C/C1=C\[C@@H](O)C(C(C)C)C(OC(=O)c2ccc(O)cc2)C/C(C)=C/CC1 (stereo partly drawn) | ? | . | -17.2% | . | .
COC(=O)C1=C(C(=O)OC)[C@@H]2N(Cc3ccccc3)c3ccccc3[C@@]23C[C@@H](C(=O)OC)N(C(=O)c2cccs2)C3=N1 | 17.8µM* | -23.5% | ? | 6.2 | 3.2%
Cn1cc(C(=O)CCl)c2ccccc21 | 7.94µM* | -77.3% | 11.2µM* | 16.0 | -4.6%
O=C(NC(=S)N1CCCC1)c1ccc(Cl)cc1 | 14.3% | 20.4% | 11.4% | -7.8 | -3.1%
Cc1ccc(C(=O)NC(=S)NNC(=O)c2ccccc2O)cc1 | -1.0% | -0.1% | 22.1% | 10.3 | 19.7%
CSc1ccccc1C(=O)C1CCCN(S(=O)(=O)c2c(C)noc2C)C1 (stereo not drawn) | -5.0% | 0.0% | -15.7% | 11.5 | 8.3%
Cc1sc(NC(=O)C2=COCCO2)nc1-c1ccc(Cl)cc1 | . | -40.0% | . | 1.6 | 0.5%
CCOc1ccc(NC(=S)Nc2ccc(F)cc2)cc1 | ? | ? | 12.6µM* | 11.6 | 0.6%
CCOC(=O)N1CCN(S(=O)(=O)c2ccc(C(=O)Nc3nnc(C4CC4)o3)cc2)CC1 | 3.16µM* | -19.8% | 1.78µM* | -3.8 | 0.6%
COc1ccc(-c2ccccc2C2NC(C(=O)O)CCC2C)cc1 (stereo not drawn) | -0.9%[10 µM] | . | -0.7%[10 µM] | . | .
COc1cccc(-c2csc(N3CCN(C(=S)Nc4ccccc4C)CC3)n2)c1 | ? | -34.7% | 7.08µM* | 6.4 | 17.5%
Cc1ccc(-c2n[nH]c(=S)n2/N=C\c2ccco2)cc1 | 5.62µM* | -7.2% | 6.31µM* | -17.5 | 9.9%
SMILES | Gal4-VP16 FLuc | a7 integrin act | RORgamma inh | Giardia killer | ERG-DNA inh
Cc1ccc(C)o1 | 5.0% | . | -1.0% | . | .
CC(C)(C)C1CCC2(CC1)C(Nc1cccc(C(F)(F)F)c1)=NC(=S)N2CC#N (stereo not drawn) | 12.6µM* | -15.3% | 17.8µM* | -24.1 | -7.4%
Fc1ccc(-c2nnc(-c3ccc(Cl)cc3Cl)o2)cc1 | 10µM* | 20.8% | 14.1µM* | ? | 8.7%
COc1ccc2[nH]c(C)c(CCNC(=S)Nc3cccc(C)c3)c2c1 | 20µM* | -1.2% | 5.01µM* | 11.7 | -6.2%
CCc1ccc(C(=O)/C=C/c2cnn(C)c2C)s1 | 8.91µM* | -36.5% | 5.62µM* | -3.2 | 1.2%
CN(C(=O)c1ccc(Cl)cc1)C1CCS(=O)(=O)C1 (stereo not drawn) | . | 21.4% | . | -0.5 | -15.8%
COc1ccc(-n2c(-c3cc(-c4ccccc4)sc3N)n[nH]c2=S)cc1 | ? | -4.6% | 2.51µM* | -3.8 | 19.9%
O=C(COc1ccc(Cl)cc1)N1CCN(C(=O)c2cccs2)CC1 | 17.8µM* | 18.8% | 7.08µM* | 61.7 | 1.2%
N#CC1=C(S)N(c2ccccc2)C(c2ccc(-c3cccc(Cl)c3)o2)NC1=O (stereo not drawn) | ? | 6.4% | 12.6µM* | -14.8 | 3.0%
C=C1CC[C@@H]2[C@](C)(CO)[C@H](O)CC[C@@]2(C)[C@@H]1C/C=C1/C(=O)OCC1O (stereo partly drawn) | . | . | . | 1.8 | 27.3%
CC[C@H](C)[C@H](NC(=O)[C@H](Cc1ccc(O)cc1)NC(=O)[C@H](Cc1cnc[nH]1)NC(=O)[C@H](CCCNC(=N)N)NC(=O)[C@H](CC(C)C)NC(=O)[C@H](C)NC(=O)[C@H](CO)NC(=O)[C@H](Cc1ccc(O)cc1)NC(=O)[C@H](Cc1ccc(O)cc1)NC(=O)[C@H](CCCNC(=N)N)NC(=O)[C@H](C)NC(=O)[C@H](CCSC)NC(=O)[C@H](CC(=O)O)NC(=O)[C@H](CCC(=O)O)NC(=O)[C@H](C)NC(=O)[C@@H]1CCCN1C(=O)[C@H](C)NC(=O)[C@H](CC(=O)O)NC(=O)[C@H](CCC(=O)O)NC(=O)CNC(=O)[C@@H]1CCCN1C(=O)[C@H](CC(N)=O)NC(=O)[C@H](CC(=O)O)NC(=O)[C@@H]1CCCN1C(=O)[C@H](CCCCN)NC(=O)[C@H](CO)NC(=O)[C@@H]1CCCN1C(=O)[C@@H](N)Cc1ccc(O)cc1)C(=O)N[C@@H](CC(N)=O)C(=O)N[C@@H](CC(C)C)C(=O)N[C@@H](CC(C)C)C(=O)N[C@H](C(=O)N[C@@H](CCCNC(=N)N)C(=O)N1CCC[C@H]1C(=O)N[C@@H](CCCNC(=N)N)C(=O)N[C@@H](Cc1ccc(O)cc1)C(N)=O)[C@@H](C)O | 4.7% | . | 8.7% | . | .
O=C(N/N=C/c1ccc2ncccc2c1)c1ccco1 | ? | 2.3% | 7.94µM* | -13.4 | -2.9%
Cc1cccc(C)c1NC(=S)NNc1ncc(C(F)(F)F)cc1Cl | ? | 20.7% | 7.94µM* | -8.5 | 0.8%
COc1ccc(C=NNC(=S)Nc2ccc(F)cc2)cc1OC | . | 22.3% | . | -6.0 | -2.6%
CC(Oc1ccc2ccc(=O)oc2c1)C(=O)c1ccccc1 (stereo not drawn) | 5.0% | 1.3% | 9.3% | 23.6 | 1.4%
O=C(Cc1ccccc1)NCc1n[nH]c(=S)n1-c1ccccc1 | 13.6% | 18.2% | -33.5% | 2.7 | -6.7%
Cc1ccccc1NC(=S)N1CCCN(Cc2ccc(F)cc2)C1 | -20.5%[10 µM] | -33.1% | 28.5% | -16.2 | -5.9%
O=[N+]([O-])c1ccc2c(c1)[nH]c(=S)n2-c1ccccc1 | -6.9% | -40.7% | 5.01µM* | 4.7 | -4.5%
CC(C)(C)c1ccc2c(S(=O)(=O)O)c(C(C)(C)C)ccc2c1 | 4.0% | . | 32.3% | . | .
Cc1cc(C)nc(N/N=C/c2ccccc2OCc2ccccc2)n1 | ? | -10.1% | 8.91µM* | -10.7 | 3.1%
CCCCN1CN(Cc2ccco2)CNC1=S | ? | 25.0% | 12.6µM* | 1.8 | 7.4%
O=C(NCCc1ccccc1)c1ccc2c(c1)OCCCO2 | 0.631µM* | 0.5% | 0.355µM* | -89.4* | 5.9%
O=C(NCCSc1c(-c2ccc(Br)cc2)[nH]c2ccccc12)c1ccc(S(=O)(=O)N2CCOCC2)cc1 | . | . | . | . | 3.6%
CCOc1ccc(NC(=O)c2ccc3c(c2)OCCO3)cc1S(=O)(=O)N(CC)CC | . | -1.6% | . | -14.8 | -0.9%

Bioassay records (PubChem BioAssay)
